Data reported in PubChem BioAssay (NCI).
Several values for one entry are separate records, joined by “and”; a condition that tells them apart may be missing. Equal values may be shown once. The panel holds about 83,000 compounds, 20% with a hit somewhere; the sample as a whole holds those more often.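 For each line, cells grew in 96-well plates with the test compound present at a single concentration for 48 hours.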 Activity calls are given as the source filed them.

These molecules were tested on HS 578T breast (assay: NCI-60 one-dose screen, 48 h (100 = growth as untreated, 0 = no growth, -100 = all killed)). Conditions: 10 µM unless noted.
Method: Growth inhibition of the HS 578T human tumor cell line is measured as a screen for anti-cancer activity. Cells are grown in 96 well plates and exposed to the test compound for 48 hours. Compounds are tested at a single concentration, which is 10^-5 M for most compounds. The reported endpoint is percent growth (GI% or GIPRCNT), where numbers from 0 - 100% represent growth inhibition, and numbers from -100% - 0 represent cell death. For example, a value of 40 represents 60% growth inhibition. A value of 0 means no net growth occurred over the course of the experiment. A value of -40 indicates 40% of cells at the beginning of the experiment died by the end of the experiment. A value of -100 means all cells are dead at the end of the experiment.
NCI-60 Human Tumor Cell Lines Screen was performed using the standard one-dose NCI protocol, which is described in more detail at https://dtp.cancer.gov/discovery_development/nci-60/default.htm.
Compounds with GIPRCNT values below 10 were considered active. Activity score was based on GIPRCNT using the following formula: […]
Score is 0 for GIPRCNT values of 100 or above, 50 for GIPRCNT values of 0, and 100 for GIPRCNT values of -100.
For C[C@]12C[C@H](c3ccoc3)OC(=O)[C@H]1CC[C@@]1(C)[C@@H]2[C@H]2C=C[C@]1(O)C(=O)O2, the growth was 107% (inactive).
In the case of Cn1cc(C(=O)C[n+]2ccccc2)c2ccccc21, the growth is reported as 96.8% (inactive).
O=C1CN2CCC1CC2 was tested, and the growth was 101% (inactive).
C=CC[PH+](c1ccccc1)c1ccccc1.C=CC[PH+](c1ccccc1)c1ccccc1.[Pt+2].[S-]c1ncccn1.[S-]c1ncccn1 was tested, and the growth was 61.6% (inactive).
For C=C[Se]CC(=O)/C=C/c1ccccc1, the growth was 66.1% (inactive).
With O=C1c2ccccc2C(=O)N1N1CC1c1ccccc1 (stereo not given) the growth was 112% (inactive).
COc1cc(C2C3=C(CCCC3=O)N(CCO)c3cc4c(cc32)CCC4)cc(OC)c1OC (stereo not given) was tested, and the growth was 99.9% (inactive).
In the case of CO[C@H]1[C@H](O[C@@H]2C[C@@H]3C/C=C/C(=O)O[C@@H](CO)C[C@H](O)[C@@H]4C[C@H](C)[C@H](C/C=C\C=C\[C@H](C)C[C@H](C2)O3)O4)O[C@@H](C)[C@H](O)[C@H]1O, the growth is reported as 95.1% (inactive).
For CC1(C)N=C(N)N=C(N)N1c1ccc(CCC(=O)Nc2ccc(S(=O)(=O)F)cc2)cc1, the growth was 82% (inactive).
With CC1=CC(=Nc2ccc(N(CCCl)CCCl)cc2)C=C(C)C1=O the growth was 26.7% (inactive).
O=[P+](O)c1cccnc1 was tested, and the growth was 105% (inactive).
In the case of COC(=O)C1=CCCN(C)C1, the growth is reported as 104% (inactive) and 117% (inactive).
In the case of CCCCCCCCCCCCCCCC[N+](C)(C)Cc1ccccc1, the growth is reported as 8.98% (active) and -27.8% (active).
With N#CC(C#N)=Cc1cccc(F)c1 the growth was 101% (inactive).
For CC1(C)N(Nc2ccccc2)C(=O)C2CCCN21 (stereo not given), the growth was 85.9% (inactive).
With COc1cc(C=C2C(=O)NC(=O)NC2=O)ccc1O the growth was 123% (inactive).
In the case of O=C(CCCN1CCC2(CC1)C(=O)NCN2c1ccccc1)c1ccc(F)cc1, the growth is reported as 97.1% (inactive) and 79.2% (inactive).
In the case of O=C(O)c1ccc(=O)[nH]c1, the growth is reported as 98.5% (inactive) and 102% (inactive).
With COc1ccc2c(c1)c(-c1nc(-c3cn(C)c4ncccc34)cs1)cn2CCCCN1CCOCC1 the growth was 18.8% (inactive).
CC1=C(C)C(=O)O[C@@H]([C@](C)(O)[C@]2(O)CC[C@@]3(O)[C@@H]4C[C@H]5O[C@]56CC=CC(=O)[C@]6(C)[C@H]4CC[C@]23C)C1 was tested, and the growth was 9.59% (active).
With COC(=O)CCP(CCC(=O)OC)c1ccccc1 the growth was 114% (inactive).
In the case of CCCN1C(=O)NC(=O)C(CC)(N2C(=O)c3c(F)c(F)c(F)c(F)c3C2=O)C1=O (stereo not given), the growth is reported as -24.6% (active).
C=CCOC(=O)C(Br)CC (stereo not given) was tested, and the growth was 104% (inactive).
For COc1cc2c(cc1OC)-c1c3c(cc4c1[C@@H](C2)N(C)CC4)OCO3, the growth was 80.4% (inactive).
C[C@]12CCc3sc(Nc4ccc(O)cc4)nc3C1=CC[C@@H]1[C@@H]2CC[C@]2(C)C(=O)CC[C@@H]12 was tested, and the growth was 53.6% (inactive).
In the case of O=S(=O)(c1ccc(O)cc1)c1ccccc1O, the growth is reported as 104% (inactive).
CC[PH+](CC)CC.O=COC1OC([S-])C(OC=O)C(OC=O)C1OC=O.[Au+] (stereo not given) was tested, and the growth was 14.5% (inactive).
For Clc1ccc(COC(Cn2ccnc2)c2ccc(Cl)cc2Cl)c(Cl)c1 (stereo not given), the growth was 74.3% (inactive).
In the case of C[C@]12CCc3sc(Nc4ccc(F)cc4)nc3C1=CC[C@@H]1[C@@H]2CC[C@]2(C)C(=O)CC[C@@H]12, the growth is reported as 55.3% (inactive).
CN1CCC2(CC1)C(C#N)C(=O)NC(=O)C2C#N (stereo not given) was tested, and the growth was 113% (inactive).
COc1ccc(N)cc1OC was tested, and the growth was 116% (inactive).
CC[C@H](C)[C@H](NC(=O)c1ncccn1)C(=O)N(C)[C@H](C[C@@H](OC(C)=O)c1nc(C(=O)N[C@@H](Cc2ccccc2)C[C@H](C)C(=O)OC)cs1)C(C)C was tested, and the growth was 18.3% (inactive).
For O=[N+]([O-])c1ccc2scc3c4ccccc4nc-3c2c1, the growth was -2.07% (active).
In the case of COC(=O)[C@@H](C)C[C@H](Cc1ccccc1)NC(=O)c1cccc([C@@H](C[C@H](C(C)C)N(C)C(=O)[C@@H](NC(=O)[C@H]2CCCCN2C)C2CC2)OC(C)=O)n1, the growth is reported as 27% (inactive).
CCC(Br)(CC)C(=O)NC(N)=O was tested, and the growth was 106% (inactive).
N#CCc1ccc(CC#N)cc1 was tested, and the growth was 96.6% (inactive).
With C[C@]12CC[C@H]3[C@@H](CC=C4c5nc(-c6ccc(Br)cc6)sc5CC[C@@]43C)[C@@H]1CC[C@@H]2O the growth was 74% (inactive).
CCCC[C@H]1C(=O)O[C@H](C)[C@H](NC(=O)c2cccc(NC=O)c2O)C(=O)O[C@@H](C)[C@@H]1OC(=O)CC(C)C was tested, and the growth was -18.5% (active).
CC(C)CCC1C(=O)NC(=O)NC1=O was tested, and the growth was 96.6% (inactive).
In the case of CCCCCCCCCCCCCCCCCCn1cc[n+](C)c1, the growth is reported as -26.1% (active) and -37% (active).
